The structures appear in SMILES notation. Inconclusive results are not listed. Where a call stands in place of a potency, no number is given. Activity calls are given as the source filed them. Calls come from the whole dose curve; as a rule, active = well fitted inhibition curve with a large enough effect; inconclusive = small, poorly fitted or top-dose-only effect; inactive = flat fitted curve, though single readings scatter.

Chain of Glutathione peroxidase 1 (Homo sapiens) (P07203 whole entry, looked up): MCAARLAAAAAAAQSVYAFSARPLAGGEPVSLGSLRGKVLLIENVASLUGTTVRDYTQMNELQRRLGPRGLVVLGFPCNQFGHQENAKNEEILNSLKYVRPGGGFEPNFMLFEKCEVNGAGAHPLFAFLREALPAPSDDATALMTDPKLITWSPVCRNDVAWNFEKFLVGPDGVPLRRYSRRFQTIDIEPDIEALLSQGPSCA

This experiment has as its target Glutathione peroxidase 1 (Homo sapiens) (UniProt P07203). As to the kind of experiment: Primary qHTS Assay for Inhibitors of Recombinant Selenoprotein Glutathione Peroxidase 1 (GPX1) (AID 1845191). Note: nearly all actives have a fitted effect of over 65% in size. Particulars: recombinant GPX1, GR-coupled NADPH fluorescence, 15 min; series mostly up to 48.8 µM. An excerpt: Assay Provider: Elias S.J. Arner MD PhD.
Department of Medical Biochemistry and Biophysics
Karolinska Institutet, Solna, Stockholm, Sweden
Selenoprotein glutathione peroxidases (GPX), like the ubiquitously expressed GPX1 and the ferroptosis modulator GPX4, enact their antioxidant activities by reducing hydroperoxides using glutathione. […] GPX1 and GPX4 inhibitors have thus shown promise as anti-cancer agents. Existing inhibitors are often promiscuous, or modulate GPX activity only indirectly, so novel direct inhibitors identified through screening against GPX1 and GPX4 could be valuable. Here, we developed optimized glutathione reductase (GR)-coupled GPX assays for the biochemical high-throughput screen (HTS) of almost 12,000 compounds with known mechanisms of action. Initial hits were triaged using a GR counter-screen, assessed for isoform specificity using a separate GPX2 assay, and were assessed for general selenocysteine-targeting activity using a thioredoxin reductase (TXNRD1) assay. With this suite of assays, we identified novel GPX1/GPX2- and GPX4-specific inhibitors and can here present a validated pipeline for future discovery research for selenoprotein-targeting agents.
SEQUENCE No. (e.g., 1, 2, 3, etc.); […] (e.g., Cells, Incubation, Reagent, etc.); VALUE; DESCRIPTION.
1; Reagent 1; 3 uL; GPx1 enzyme or no enzyme control in 1536-well, black, solid Greiner assay plate.
2; Compound; 25 nL; Kalypsis pin tool (Wako USA) equipped with a 1536-well pin head.
3; Incubation; 30 min; room temperature.
4; Reagent 2; 1 uL; 10 nM GPX1, 1 mM GSH, 0.5 mM CHP, 0.5 mM NADPH, 100 nM GR, 0.01% BSA substrate
5; Detection; Fluorescence; ViewLux microplate reader, excitation 340 nm and emission 450 nm.
6; Incubation; 15 min; room temperature.
7; Detection; Fluorescence; ViewLux microplate reader, excitation 340 nm and emission 450 nm.
NOTES (numbers refer to Sequence numbers above)
1. 3 uL of 16.66 nM GPX1 and 0.016% BSA in assay buffer (50 mM Tris-HCl, 2 mM EDTA (pH 7.5), 150 mM NaCl) was added to columns 3-48 of 1536-well assay plates using a BioRAPTR Flying Reagent Dispenser (Let's Go Robotics (LGR), Carlsbad, CA). A no-enzyme control (0.01% BSA in TES assay buffer) was added to columns 1-2.
2. 25 nL of test compounds and DMSO controls were added to each well with a pin tool (Kalypsys).
3. The assay plates were incubated for 30 minutes at room temperature.
4. 1 uL of master mix (500 nM glutathione reductase (GR), 5 mM reduced glutathione (GSH), 2.5 mM NADPH in assay buffer) was added. 1 uL of cumene hydroperoxide (CHP) ([2.5 mM] in 50% EtOH) was then added within 5 minutes to initiate the reaction. Final concentrations were: 10 nM GPX1, 1 mM GSH, 0.5 mM CHP, 0.5 mM NADPH, 100 nM GR, 0.01% BSA.
5. Initial fluorescence readout (t=0) at 340/450 nm was measured using a ViewLux multimodal detector (PerkinElmer, Waltham, MA).
7. Endpoint fluorescence readout (t=15) at 340/450 nm was measured 15 min after room temperature incubation.
On the technique in general: In qHTS, concentration-response curves come from the screen itself.
Turning to `OC[C@@]1(O)CO[C@@H](OC[C@H]2O[C@@H](Oc3c[nH]c4ccccc34)[C@H](O)[C@@H](O)[C@@H]2O)[C@@H]1O`, the Potency entry was “inactive”. The same measure, in the same setting: the entry for `C#CCN(Cc1cc2c(=O)n(C)c(CN3CCN(C)CC3)nc2cc1Cl)c1ccc(C(=O)NCc2cccnc2)cc1` is “inactive”; for `CC1(C=O)CC[C@]2(C(=O)O[C@@H]3O[C@H](CO)[C@@H](O)[C@H](O)[C@H]3O)CC[C@]3(C)C(=CCC4[C@@]5(C)C[C@H](O)[C@H](O[C@@H]6OC[C@@H](O)[C@H](O)[C@H]6O)[C@@](C)(CO)C5CC[C@]43C)C2C1` (stereo not given in full) it is “inactive”. Take `C[C@@H]1O[C@@H](O[C@H]2[C@H](O)[C@@H](O)[C@H](OC[C@H]3O[C@@H](OC(=O)[C@]45CCC(C)(C)C[C@H]4C4=CCC6[C@@]7(C)CC[C@H](O[C@@H]8OC[C@H](O)[C@H](O[C@@H]9O[C@H](CO)[C@@H](O)[C@H](O)[C@H]9O)[C@H]8O)[C@@](C)(CO)C7CC[C@@]6(C)[C@]4(C)CC5)[C@H](O)[C@@H](O)[C@@H]3O)O[C@@H]2CO)[C@H](O)[C@H](O)[C@H]1O` (stereo not given in full): the activity, negative = inhibition is -7.31% [at 9.52 µM] (inactive).

On to `C=C1C(=O)O[C@@H]2C/C(C)=C\C(=O)/C=C(\C)[C@@H](OC(=O)/C(C)=C\C)[C@H](O)[C@@H]12`, for which the Potency result is “inactive”. On the same count and under the same terms, under `OC[C@H]1O[C@@H](O[C@H]2[C@H](OCCc3ccccc3)O[C@H](CO)[C@@H](O)[C@@H]2O)[C@H](O)[C@@H](O)[C@@H]1O` stands “inactive”; under `CC(C)[C@@](C)(O)[C@@H]1CN(c2nc(-c3[nH]nc4ncccc34)c(F)cc2Cl)CCN1`, “inactive”. Take `CCN(CC)Cc1ccc(C(=O)N(CCc2ccccc2OC)[C@@H]2CCNC2)cc1`: the Potency result is “inactive”.

Take `COc1ccc(C(=O)C2CCN(CC(=O)N(Cc3nc4c(c(=O)[nH]3)COCC4)CC3CC3)CC2)cc1`: the Potency result is “inactive”.

`C/C=C(\C)C(=O)O[C@H]1[C@@H](O[C@]2(COC(=O)CC(C)C)O[C@H](COC(=O)C(C)CC)[C@@H](OC(C)=O)[C@@H]2O)O[C@H](COC(C)=O)[C@@H](O)[C@@H]1O` (stereo not given in full): the Potency result is “inactive”. The same measure, in the same setting: under `CC(C)=CCC/C(C)=C/CO[C@@H]1O[C@H](CO)[C@@H](O)[C@H](O)[C@H]1O` stands “inactive”; under `O=C1CCC(=O)N(O)CCCCCNC(=O)CCC(=O)N(O)CCOCCNC(=O)CCC(=O)N(O)CCCCCN1`, “inactive”.

With `CC(C)(C)CCN1C[C@@H]2C(CNC(=O)c3cc(Cl)cc(Cl)c3)[C@@H]2C1` (stereo not given in full), the Potency result is “inactive”.

As for `CC1(C)CC(NC(=O)C(=O)Nc2ccc(Br)cc2)CC(C)(C)N1`, the Potency result was “inactive”.

As for `Cc1cc2c(F)c(Oc3ncnn4cc(OCC(C)O)c(C)c34)ccc2[nH]1` (stereo not given), the Potency result was “inactive”.

As to `COc1c(Nc2ncc(Cl)c(N[C@H]3[C@@H](C(N)=O)[C@@H]4C=C[C@H]3C4)n2)ccc2c1CC[C@@H](N1CCOCC1)CC2`, the Potency result was “inactive”. Same read-out and setting: under `CC(C)C(CO)Nc1nc(Nc2ccc(C(=O)O)c(Cl)c2)c2ncn(C(C)C)c2n1` (stereo not given) stands “inactive”; under `CCCCc1ccc(C(=O)Nc2cc(-c3ccc(Cl)cc3)nn2-c2ccc(Cl)cc2)cc1`, “inactive”. `C[C@@H]1CCC2C(C)(C)[C@H](O)CC[C@]2(C)[C@@]12Cc1c(O)cc3c(c1O2)CN([C@@H](CCC(=O)O)C(=O)O)C3=O` (stereo not given in full): the Potency entry is “inactive”.

Turning to `CON(C)C(=O)[C@H](O)[C@H](Cc1ccccc1)NC(=O)c1cc2cc(Cl)ccc2[nH]1`, the Potency entry is “inactive”. `CC1(C)CC[C@]2(C(=O)O[C@@H]3O[C@H](CO)[C@@H](O)[C@H](O)[C@H]3O)CC[C@]3(C)C(=CCC4[C@@]5(C)C[C@@H](O)[C@H](O)[C@](C)(C(=O)O)C5CC[C@]43C)C2C1O` (stereo not given in full): the Potency entry was “inactive”. Same read-out and setting: the entry for `COC(=O)C[C@H]1[C@]2(C)C3=C(C)[C@H](c4ccoc4)C[C@H]3O[C@@H]2[C@H](OC(C)=O)C2[C@](C)(C(=O)OC)C=CC(=O)[C@@]21C` (stereo not given in full) is “inactive”.

Regarding `COc1cc2ncnc(Nc3ccc(F)c(Cl)c3)c2cc1NC(=O)/C=C/CN1CCCCC1`, the Potency entry is “inactive”. The same measure, in the same setting: under `CC1CCC2(CO)C(C(=O)O)=CCCC2C1(C)CCc1ccoc1` (stereo not given) stands “inactive”. On the same count and under the same terms, the entry for `C=C(F)c1sc(CNCCCNc2cc(=O)c3ccccc3[nH]2)c(C)c1Br` is “inactive”. Still for that read-out and setting: under `CC(=O)OC1C(OC(=O)c2ccccc2)C2C(C)(C)CC(=O)CC2(C)C23CCC(C)(C2)C(O)CC13` (stereo not given) stands “inactive”. Turning to `CC1(C)CC[C@]23CO[C@@]4(CCC5[C@@]6(C)CC[C@H](O[C@@H]7OC[C@H](O[C@@H]8O[C@H](CO)[C@@H](O)[C@H](O)[C@H]8O)[C@H](O)[C@H]7O[C@@H]7O[C@H](CO)[C@@H](O[C@@H]8O[C@H](CO)[C@@H](O)[C@H](O)[C@H]8O)[C@H](O)[C@H]7O)[C@@](C)(CO)C6CC[C@@]5(C)[C@]4(C)C[C@H]2OC2OCC(O)C(O)C2O)C3C1` (stereo not given in full), the activity, negative = inhibition is -19.2% [at 9.52 µM] (inactive). Turning to `COc1ccc(/C=C/C(=O)O[C@@H]2[C@@H](O)[C@@H](O)[C@H](O[C@@H]3C=C(CO)[C@H]4[C@H](O[C@@H]5O[C@H](CO)[C@@H](O)[C@H](O)[C@H]5O)OC=C[C@H]43)O[C@H]2C)cc1O`, the Potency result is “inactive”. Still for that read-out and setting: under `COc1ccc(N(C)c2nc(C)nc3ccccc23)cc1` stands “inactive”; under `C=C(C(=O)O)C1CCC2(C)CCC(O)C(C)(O)C2C1` (stereo not given), “inactive”. Take `COC1=CC(=O)CC(C)C12Oc1cc(OC)cc(O)c1C2=O` (stereo not given): the Potency entry is “inactive”. On the same count and under the same terms, the entry for `COc1ccc2nc(S(=O)(=O)Cc3ncc(C)c(OC)c3C)[nH]c2c1` is “inactive”; for `CC/C=C\CC1C(=O)C=CC1(CCCCCCCC(=O)O)OC(C)=O` (stereo not given) it is “inactive”; for `C=C(C)C1CCC2(C(=O)O[C@@H]3O[C@H](CO[C@@H]4O[C@H](CO)[C@@H](O)[C@H](O)[C@H]4O)[C@@H](O)[C@H](O[C@@H]4O[C@@H](C)[C@H](O)[C@@H](O)[C@H]4O)[C@H]3O)CCC3(C(=O)O)C(CCC4C5(C)CCC(O)C(C)(C)C5CCC43C)C12` (stereo not given in full) it is “inactive”. Same read-out and setting: under `CCC(C)C(=O)OC1CC(O)C23C4OCC5(C(O)CC2C1(C)C(O)O4)C3C(=O)CC1(C)C(c2ccoc2)CC2OC215` (stereo not given) stands “inactive”. `CC(=O)N1CCN(Cc2ccc([C@H](C)Nc3nccc(N4C(=O)OC[C@@H]4C(C)C)n3)cc2)CC1`: the Potency result is “inactive”.

On to `CC1=C(CCC(C)CC(=O)O)[C@@]2(C)CCCC(C)(C)C2CC1=O` (stereo not given in full), for which the Potency result is “inactive”. Still for that read-out and setting: under `CC(=O)c1cc2c(cc1O)OC(C)(C)C=C2` stands “inactive”; under `COC(=O)C(C)C1CCC2(C)C(=O)C=CC(C)(O)C2C1O` (stereo not given), “inactive”; under `Clc1cc2c(NC3CCCC3)nnc(-c3ccncc3)c2cc1Cl`, “inactive”.

The values above are taken from PubChem BioAssay (NCATS).
